These results are taken from PubChem BioAssay.

The subject of assay [1] is Plasmodium falciparum Sir2 (PF13_0152, Sir2A). Kind of assay: Plasmodium falciparum Sir2A binding compounds – biochemical, small-molecule microarray, 635 nm fluorescence, primary screen (AID 1098).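 Also: score merges spot fluorescence intensity with its signal-to-noise ratio.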 Conditions: fluorescence 635 nm, higher = more signal.
Assay [2] can be described thus: probe aDKK1 binding to arrayed compounds – biochemical, biotinylated probe, 635/667 nm fluorescence, primary screen (AID 1099).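 Also: score merges 667nm spot fluorescence with signal to noise across triplicate slides; reference of the scale not given here.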 As to conditions: small-molecule microarray, higher = more signal.
Assay [3] is described as follows: probe aCHRDL2 binding to arrayed compounds – biochemical, biotinylated probe, 635/667 nm fluorescence, primary screen (AID 1100). As to conditions: small-molecule microarray, higher = more signal.
Assay [4] can be described thus: change in splice reporter luminescence, either direction, cell-based, HEK293, spliceosome inhibition project, primary screen (AID 1101).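 Also: HEK293 cells carrying a splicing-competent luciferase reporter gene; test concentration not given here.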 Conditions: HEK293 splicing luciferase reporter, 24 h, higher = more signal, called active from +8 up or from −8 down.
In assay [5] the target is Fibroblast growth factor 10 (Homo sapiens) (UniProt O15520). Kind of assay: compounds binding fibroblast growth factor 10 – biochemical, small-molecule microarray, 635 nm fluorescence, primary screen (AID 1102). Conditions: FGF10 binding, fluorescence 635 nm, higher = more signal.
Sequence of Fibroblast growth factor 10 (Homo sapiens) (O15520 whole entry, looked up): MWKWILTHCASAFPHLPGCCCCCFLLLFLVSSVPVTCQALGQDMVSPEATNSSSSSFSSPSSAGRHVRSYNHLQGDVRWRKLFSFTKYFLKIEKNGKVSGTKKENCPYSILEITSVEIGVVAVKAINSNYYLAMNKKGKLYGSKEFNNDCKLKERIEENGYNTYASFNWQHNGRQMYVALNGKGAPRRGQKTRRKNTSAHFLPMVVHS
Assay [6] relates to glycogen synthase kinase-3 (GSK3A per assay name; protocol says GSK3B). In words: compounds binding glycogen synthase kinase-3 – biochemical, small-molecule microarray, 635 nm fluorescence, GSK3A, primary screen (AID 1103). Also: the record names both GSK3A and GSK3B. Conditions: fluorescence 635 nm, higher = more signal.
In assay [7] the target is Epidermal growth factor receptor (Homo sapiens) (UniProt P00533). Kind of assay: compounds binding epidermal growth factor receptor – biochemical, small-molecule microarray, 635 nm fluorescence, primary screen (AID 1104).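 Also: score merges 667 nm emission intensity with spot signal to noise over triplicate slides.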 As to conditions: EGFR binding, higher = more signal.
Sequence of Epidermal growth factor receptor (Homo sapiens) (P00533 whole entry, looked up): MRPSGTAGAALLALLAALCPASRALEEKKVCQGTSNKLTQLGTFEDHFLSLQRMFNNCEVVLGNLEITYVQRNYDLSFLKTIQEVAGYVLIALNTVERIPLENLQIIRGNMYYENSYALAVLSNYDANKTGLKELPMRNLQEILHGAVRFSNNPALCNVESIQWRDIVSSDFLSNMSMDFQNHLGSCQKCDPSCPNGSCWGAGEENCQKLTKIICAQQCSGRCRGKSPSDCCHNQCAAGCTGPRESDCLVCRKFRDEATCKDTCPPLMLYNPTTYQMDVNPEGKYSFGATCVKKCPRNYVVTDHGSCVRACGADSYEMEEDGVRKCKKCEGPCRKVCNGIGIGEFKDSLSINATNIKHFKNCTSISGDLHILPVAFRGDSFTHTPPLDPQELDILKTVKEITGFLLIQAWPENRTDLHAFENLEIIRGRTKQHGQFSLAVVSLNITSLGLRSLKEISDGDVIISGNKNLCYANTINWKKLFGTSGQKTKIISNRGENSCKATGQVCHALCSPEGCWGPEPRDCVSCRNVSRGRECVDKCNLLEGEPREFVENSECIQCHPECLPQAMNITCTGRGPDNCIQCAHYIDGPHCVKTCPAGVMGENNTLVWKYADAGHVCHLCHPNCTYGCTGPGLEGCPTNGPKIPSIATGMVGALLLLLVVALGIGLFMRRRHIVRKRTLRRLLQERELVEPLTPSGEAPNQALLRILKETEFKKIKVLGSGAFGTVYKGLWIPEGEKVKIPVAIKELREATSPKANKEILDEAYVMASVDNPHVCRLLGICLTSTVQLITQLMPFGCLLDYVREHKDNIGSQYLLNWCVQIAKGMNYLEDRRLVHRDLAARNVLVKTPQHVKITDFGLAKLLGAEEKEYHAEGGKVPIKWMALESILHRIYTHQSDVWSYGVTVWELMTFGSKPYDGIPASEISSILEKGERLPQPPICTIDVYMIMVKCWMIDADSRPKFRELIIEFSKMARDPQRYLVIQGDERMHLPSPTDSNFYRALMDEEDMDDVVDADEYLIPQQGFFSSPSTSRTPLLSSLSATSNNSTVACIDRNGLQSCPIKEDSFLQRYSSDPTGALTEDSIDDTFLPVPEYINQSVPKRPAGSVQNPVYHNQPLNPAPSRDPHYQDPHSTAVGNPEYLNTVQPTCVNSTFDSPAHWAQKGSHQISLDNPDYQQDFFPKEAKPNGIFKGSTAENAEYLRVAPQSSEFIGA
Assay [8] addresses Follistatin-related protein 3 (Homo sapiens) (UniProt O95633). In words: compounds binding follistatin-related protein 3 – biochemical, small-molecule microarray, 635 nm fluorescence, primary screen (AID 1105).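 Also: score merges emission near 667 nm and signal to noise per printed spot across three slides.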 As to conditions: FSTL3 binding, higher = more signal.
Assay [9] has as its target Dickkopf-related protein 1 (Homo sapiens) (UniProt O94907). In words: small molecules binding DKK1 protein – biochemical, small-molecule microarray, 635 nm fluorescence scan, primary screen (AID 1106).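 Also: score merges emission near 667 nm with signal to noise over three replicate slides.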 As to conditions: higher = more signal.
Assay [10] concerns Inhibin beta A chain (activin A). Kind of assay: small molecules binding activin A – biochemical, small-molecule microarray, 635 nm fluorescence scan, primary screen (AID 1107).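 Also: mouse activin A protein probed at 4.33 µg/mL on printed slides; score merges bound-protein fluorescence near 667 nm with spot signal-to-noise.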 Conditions: INHBA, higher = more signal.

Structures are written as SMILES. Several values for one entry are separate records, joined by “and”; a condition that tells them apart may be missing. Identical values can stand only once. Activity calls are given as the source filed them.

Sequence of Follistatin-related protein 3 (Homo sapiens) (O95633 whole entry, looked up): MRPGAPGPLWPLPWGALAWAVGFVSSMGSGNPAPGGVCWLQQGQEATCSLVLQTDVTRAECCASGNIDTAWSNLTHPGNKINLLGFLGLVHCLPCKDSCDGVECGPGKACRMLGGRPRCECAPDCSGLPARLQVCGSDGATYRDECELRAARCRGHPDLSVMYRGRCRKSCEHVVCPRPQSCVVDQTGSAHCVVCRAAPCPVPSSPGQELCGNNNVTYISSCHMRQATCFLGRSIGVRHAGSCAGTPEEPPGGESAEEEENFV
Sequence of Dickkopf-related protein 1 (Homo sapiens) (O94907 whole entry, looked up): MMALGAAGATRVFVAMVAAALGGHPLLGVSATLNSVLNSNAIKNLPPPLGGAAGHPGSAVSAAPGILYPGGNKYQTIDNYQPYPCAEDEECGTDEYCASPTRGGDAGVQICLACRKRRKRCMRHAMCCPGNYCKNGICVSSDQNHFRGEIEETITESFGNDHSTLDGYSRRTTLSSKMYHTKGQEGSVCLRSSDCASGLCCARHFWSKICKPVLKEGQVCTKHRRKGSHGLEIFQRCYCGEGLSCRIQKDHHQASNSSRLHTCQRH

In the case of `C=C(C)C(=O)OC[C@@H]1CN2[C@@H](CC[C@@H](C)[C@@H]2c2ccc(Br)cc2)C(=O)O1`, the composite z-score in [1] is 0.913; in [2], -0.199; in [3], -0.374; in [5], 0.634; in [6], 0.399; in assay [7], 0.263. Moreover, the results for the composite z-score in [8], in [9] and in assay [10] were 1.08, 0.872 and 0.984, respectively. Also, the z-score in assay [4] is -0.46 (inactive).

For `Cc1ccc(S(=O)(=O)OC[C@@H]2CN3[C@@H](CC[C@@H](C)[C@@H]3c3ccc(Br)cc3)C(=O)O2)cc1`, the composite z-score in assay [1] was 0.257 and 0.321; in assay [2], 0.151 and 0.128; in assay [3], -0.234 and -0.289; in assay [5] it was 0.0993 and 0.625; in assay [6], 0.0442 and 0.372; in [7], 0.352 and 0.49. Moreover, the composite z-score is 0.0546 and 0.262 in assay [8]; 0.235 and 0.46 in assay [9]; 0.758 and 0.354 in [10]. In addition, the z-score in [4] was 0.479 (inactive) and 0.402 (inactive).

For `C=CC[C@@H](O)c1ccc(OCCO)cc1`, the composite z-score in assay [1] was 0.153 and 0.572; in assay [2], -0.458 and -0.292; in assay [3], 0.644 and 0.889; in assay [5], -0.906 and -0.929; in assay [6] it was 0.512 and -0.567; in assay [7], -0.798 and -1.61. Further, the composite z-score is 0.132 and -0.565 in [8]; -0.751 and -1.58 in [9]; -0.911 and -1.46 in [10]. For the same molecule, the z-score in assay [4] is -1.87 (inactive) and -2.09 (inactive).

Turning to `C=CCN(C(=O)C(c1cccs1)N(C(=O)/C=C\C(=O)O)c1ccc(CCO)cc1)c1ccc(OC)cc1` (stereo not given), the composite z-score was -0.087 and -1.23 in [1]; -0.26 and 0.0389 in assay [2]; 0.822 and 1.13 in assay [3]; -1.94 and -2.06 in [5]; -1.57 and -1.13 in assay [6]; -1.46 and -2.92 in [7]. In addition, the composite z-score was -1.38 and -2.79 in [8]; -2.88 and -3.33 in assay [9]; -1.56 and -1.86 in assay [10]. Also, the z-score in [4] was 0.0213 (inactive) and 0.54 (inactive).

Consider `C=CCN(CCCC)C(=O)C1N(c2c(Cl)cccc2CO)C(=O)C2C(C(=O)O)C3C=CC21O3` (stereo not given), for which the composite z-score was 0.934 and -0.194 in [1]; 0.0215 and -0.0881 in assay [2]; 1.08 and 0.748 in assay [3]; -0.613 and -1.38 in [5]; -2.1 and -0.938 in assay [6]; -1.71 and -1.18 in assay [7]. Further, the composite z-score is -2.37 and -1.28 in [8]; -2.46 and -2.71 in assay [9]; -1.41 and -0.0137 in [10]. Moreover, the z-score in [4] is -0.786 (inactive) and -0.929 (inactive).

With `C[N+](C)(C)CCCCCCNC(=O)[C@H]1C[C@H]2C(=O)N[C@@H](CCCC[N+](C)(C)C)C(=O)N2[C@H]1c1cccc(OCCO)c1`, the composite z-score in assay [1] is 1.73 and 1.42; in [2] it was -0.0501 and 1.08; in assay [3] it was -0.148 and 0.62; in assay [5], 1.2 and 0.913; in assay [6], 0.898 and 0.613; in assay [7], 0.111 and 0.558. Also, the composite z-score in assay [8] was 1.44 and 0.262; in assay [9] it was 1.34 and 1.55; in assay [10], 0.589 and 1.36. Also, in [4], the z-score was -0.159 (inactive) and 0.257 (inactive).

Turning to `C=CC[C@@H](O)c1ccc(O)c(F)c1`, the composite z-score is 0.358 and 0.514 in [1]; -0.388 and -0.293 in assay [2]; 0.92 and 0.751 in assay [3]; -1.38 and -0.756 in assay [5]; -1.43 and -0.85 in assay [6]; -1.81 and -1.65 in assay [7]. Further, the composite z-score in assay [8] is -2.63 and -1.02; in [9], -1.95 and -0.898; in [10], -2.07 and -0.334. Further, the z-score in assay [4] was -0.55 (inactive) and -1.23 (inactive).

Take `CCN1C(=O)[C@H]2[C@H]3[C@H](O)[C@H](O)CC(=NOC[C@@H](O)COCc4ccco4)[C@@H]3CC[C@H]2C1=O`: the composite z-score is 0.449 and 1.11 in assay [1]; 0.439 and -0.572 in assay [2]; -1.3 and -1.1 in assay [3]; -0.397 and 0.588 in [5]; 0.823 and -0.198 in assay [6]; 1.28 and 0.0979 in assay [7]. Moreover, the composite z-score in [8] was 1.21 and -0.333; in assay [9], 1.56 and 0.836; in [10], 0.666 and -0.0006. For the same molecule, in [4], the z-score was 0.259 (inactive) and 0.403 (inactive).

On to `COC(=O)C1=C(C)N(Cc2ccccc2)C2=C(C(=O)c3ccccc3)[C@H](c3ccccc3)[C@@](O)(C(=O)OC)C(=O)N2[C@@H]1c1ccccc1`, for which the composite z-score in assay [1] is 0.419 and 0.36; in assay [2] it was -0.0581 and -0.208; in assay [3], -0.178 and -0.433; in assay [5], 0.654 and 0.495; in assay [6] it was 0.739 and 0.519; in assay [7] it was 0.392 and 0.353. Besides, the composite z-score in assay [8] was 0.626 and 0.53; in assay [9], 0.638 and 0.349; in [10], -0.0471 and -0.0052. The z-score in assay [4] is -1.7 (inactive) and 0.839 (inactive).

On to `CC(CO)N1C(=O)[C@@H]2C3C(=O)OCCC=C[C@H]3OC23C=CCN(Cn2nnc4ccccc42)C(=O)[C@@H]13` (stereo not given in full), for which the composite z-score was 1.07 and 1.47 in assay [1]; -0.26 and -0.125 in assay [2]; 0.683 and 0.303 in assay [3]; -0.914 and 0.715 in [5]; -1.38 and -0.212 in assay [6]; -1.56 and -0.105 in assay [7]. Besides, the composite z-score in assay [8] is -1.68 and -0.219; in assay [9], -2.03 and -0.18; in [10], -0.785 and 0.234. Also, the z-score in [4] was -0.0985 (inactive) and 0.148 (inactive).

In the case of `Cc1cc2c(nc1C)CCCN2CC(O)CN1CCCc2nc(-c3ccc(Br)cc3)ccc21` (stereo not given), the composite z-score in assay [1] was 1.16 and 0.822; in assay [2], 0.116 and 1.46; in assay [3] it was 0.334 and 0.608; in [5], 1.21 and 1.31; in [6], 1.29 and 1.14; in assay [7], 0.852 and 1.05. Besides, the composite z-score in assay [8] is 1.43 and 1.25; in [9], 1.06 and 1.08; in [10], 1.33 and 1.31. Besides, the z-score in assay [4] is -0.605 (inactive) and -0.58 (inactive).

As to `C=CCN(Cc1ccccc1)C(=O)C(c1cccs1)N(C(=O)/C=C\C(=O)O)c1c(Cl)cccc1CO` (stereo not given), the composite z-score is -1.01 and -1.02 in assay [1]; -0.833 and 0.0042 in [2]; 0.898 and 0.996 in assay [3]; -1.96 and -1.73 in assay [5]; -1.09 and -1.76 in assay [6]; -1.63 and -1.36 in assay [7]. The composite z-score in [8] was -1.27 and -2.07; in [9] it was -2.01 and -2.62; in assay [10] it was -3.32 and -2.86. Besides, the z-score in assay [4] is 0.395 (inactive) and -0.0385 (inactive).

For the molecule `O=c1n(-c2ccccc2)c(=O)n2n1CC[C@@H]1C(=NOC[C@@H](O)COCc3ccco3)[C@H]3O[C@H]3[C@@H](O)[C@@H]12`, the composite z-score is 0.981 and 1.38 in [1]; -0.418 and -0.503 in [2]; -0.929 and -0.662 in assay [3]; 0.526 and -0.556 in assay [5]; 0.605 and -0.449 in assay [6]; 0.634 and 0.518 in assay [7]. Besides, the composite z-score in assay [8] was 0.973 and 0.426; in assay [9] it was 1.24 and 0.48; in assay [10] it was 0.467 and 0.442. In assay [4], the z-score was -1.51 (inactive) and 0.0711 (inactive).

As for `CCOC(=O)NN=C1C[C@@H](O)[C@@H](O)[C@@H]2[C@@H]3C(=O)N(Cc4ccccc4)C(=O)[C@@H]3CC[C@@H]12`, the composite z-score in [1] is 0.454; in assay [2], -0.287; in assay [3] it was -0.655; in [5] it was 0.118; in assay [6] it was 0.304; in assay [7], 0.542. Also, the composite z-score was 0.59 in assay [8], 0.355 in [9] and -0.208 in assay [10]. The z-score in assay [4] was 0.477 (inactive).

In the case of `CCCCN1CC=CC23O[C@@H]4C=CCCOC(=O)C4[C@H]2C(=O)N(C(C)CO)[C@@H]3C1=O` (stereo not given in full), the composite z-score is 0.381 and 0.0105 in assay [1]; -0.286 and -0.221 in [2]; 0.473 and -0.194 in [3]; -0.346 and 0.232 in [5]; -0.662 and -0.551 in [6]; -0.683 and -0.191 in [7]. Besides, the composite z-score in assay [8] is -0.934 and -0.0066; in assay [9], -0.135 and 0.176; in assay [10], 0.958 and 1.07. Also, in assay [4], the z-score is 0.856 (inactive) and -0.0825 (inactive).
